# Experimental data taken from PMC7862700, “An all-to-all approach to the identification of sequence-specific readers for epigenetic DNA modifications on cytosine”.
# What was measured:
# Test in all cases: DAPPL (digital affinity profiling via proximity ligation, sequencing); 10 mM Tris-HCl pH 7.5, 50 mM NaCl, 1 mM DTT, 4% glycerol, room temperature, 30 min; GST-TFs on glutathione beads, 16-mer random dsDNA library, 0.1% formaldehyde crosslink after washing; high values mean tight binding
# FEV = target: T1, FEV (Homo sapiens, UniProt Q99581 1-238); details: protein: recombinant; tags: N-terminal GST; dsDNA, one strand shown
# T1 sequence: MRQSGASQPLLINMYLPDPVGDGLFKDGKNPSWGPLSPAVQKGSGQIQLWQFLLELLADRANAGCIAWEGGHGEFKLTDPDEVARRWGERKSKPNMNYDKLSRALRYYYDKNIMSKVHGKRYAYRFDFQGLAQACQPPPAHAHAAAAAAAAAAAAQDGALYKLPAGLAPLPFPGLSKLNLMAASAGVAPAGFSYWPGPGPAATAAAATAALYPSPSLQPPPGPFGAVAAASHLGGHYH
# Summary of the method: (§1)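 Beads coated with glutathione captured GST-fused human transcription factors that had been expressed in yeast, and the factors were then given DNA barcodes and pooled with a tag-only sample. The pools were incubated with 200 nmole of a random double-stranded 16-mer DNA library in Tris/NaCl/DTT/glycerol buffer for 30 min at room temperature, washed, crosslinked with 0.1% formaldehyde and proximity-ligated with BsaI/T4 ligase at 37 °C for 1 h. PCR amplification and Illumina NextSeq500 sequencing came last. Binding signal is each hexamer's read frequency for a factor divided by its frequency for the tag-only sample.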
# ETV5 = ETV5 (Homo sapiens, UniProt P41161 1-510); details: protein: recombinant; tags: N-terminal GST; dsDNA, one strand shown
# ETV5, sequence (P41161 whole entry): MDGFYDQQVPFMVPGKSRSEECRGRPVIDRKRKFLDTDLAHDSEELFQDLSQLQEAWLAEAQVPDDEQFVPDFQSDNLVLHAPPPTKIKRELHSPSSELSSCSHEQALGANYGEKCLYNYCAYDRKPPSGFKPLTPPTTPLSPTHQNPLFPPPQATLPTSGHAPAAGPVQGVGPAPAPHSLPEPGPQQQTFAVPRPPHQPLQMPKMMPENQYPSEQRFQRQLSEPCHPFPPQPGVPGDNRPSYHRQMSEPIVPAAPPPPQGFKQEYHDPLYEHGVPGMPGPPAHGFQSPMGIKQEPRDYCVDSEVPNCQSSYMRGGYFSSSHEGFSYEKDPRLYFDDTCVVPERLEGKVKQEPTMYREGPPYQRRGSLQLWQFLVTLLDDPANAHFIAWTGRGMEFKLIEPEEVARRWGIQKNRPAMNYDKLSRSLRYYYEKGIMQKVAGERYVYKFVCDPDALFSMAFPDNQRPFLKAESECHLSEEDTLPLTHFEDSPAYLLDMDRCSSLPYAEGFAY
# Summary of the method: as §1
# HSF1 = HSF1 (Homo sapiens, UniProt Q00613 1-529); details: protein: recombinant; tags: N-terminal GST; chain copies: 3; dsDNA, one strand shown
# HSF1, sequence (Q00613 whole entry): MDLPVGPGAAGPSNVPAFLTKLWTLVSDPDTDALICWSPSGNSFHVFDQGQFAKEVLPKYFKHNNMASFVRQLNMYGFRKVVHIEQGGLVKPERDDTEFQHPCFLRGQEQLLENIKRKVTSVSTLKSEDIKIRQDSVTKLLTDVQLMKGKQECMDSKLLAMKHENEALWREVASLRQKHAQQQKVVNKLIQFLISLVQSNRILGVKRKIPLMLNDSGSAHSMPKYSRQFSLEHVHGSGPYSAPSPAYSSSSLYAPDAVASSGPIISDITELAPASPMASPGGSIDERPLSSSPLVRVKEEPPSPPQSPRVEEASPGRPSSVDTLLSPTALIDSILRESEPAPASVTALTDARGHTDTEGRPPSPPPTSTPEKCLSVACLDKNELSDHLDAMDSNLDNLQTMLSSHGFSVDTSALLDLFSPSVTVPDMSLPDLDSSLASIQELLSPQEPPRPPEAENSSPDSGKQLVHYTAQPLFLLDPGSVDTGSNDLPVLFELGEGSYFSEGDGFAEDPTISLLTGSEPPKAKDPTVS
# Summary of the method: as §1
# SPIC = target: T2, SPIC (Homo sapiens, UniProt Q8N5J4 1-248); details: protein: recombinant; tags: N-terminal GST; dsDNA, one strand shown
# T2 sequence: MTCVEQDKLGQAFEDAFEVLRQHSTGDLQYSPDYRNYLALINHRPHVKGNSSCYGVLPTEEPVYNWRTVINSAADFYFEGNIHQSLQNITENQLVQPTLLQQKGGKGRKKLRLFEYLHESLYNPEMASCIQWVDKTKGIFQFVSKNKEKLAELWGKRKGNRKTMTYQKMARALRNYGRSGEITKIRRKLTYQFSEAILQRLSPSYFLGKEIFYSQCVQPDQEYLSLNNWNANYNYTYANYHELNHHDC
# Summary of the method: as §1
# ELF4 = ELF4 (Homo sapiens, UniProt Q99607 1-663); details: protein: recombinant; tags: N-terminal GST; dsDNA, one strand shown
# ELF4, sequence (Q99607 whole entry): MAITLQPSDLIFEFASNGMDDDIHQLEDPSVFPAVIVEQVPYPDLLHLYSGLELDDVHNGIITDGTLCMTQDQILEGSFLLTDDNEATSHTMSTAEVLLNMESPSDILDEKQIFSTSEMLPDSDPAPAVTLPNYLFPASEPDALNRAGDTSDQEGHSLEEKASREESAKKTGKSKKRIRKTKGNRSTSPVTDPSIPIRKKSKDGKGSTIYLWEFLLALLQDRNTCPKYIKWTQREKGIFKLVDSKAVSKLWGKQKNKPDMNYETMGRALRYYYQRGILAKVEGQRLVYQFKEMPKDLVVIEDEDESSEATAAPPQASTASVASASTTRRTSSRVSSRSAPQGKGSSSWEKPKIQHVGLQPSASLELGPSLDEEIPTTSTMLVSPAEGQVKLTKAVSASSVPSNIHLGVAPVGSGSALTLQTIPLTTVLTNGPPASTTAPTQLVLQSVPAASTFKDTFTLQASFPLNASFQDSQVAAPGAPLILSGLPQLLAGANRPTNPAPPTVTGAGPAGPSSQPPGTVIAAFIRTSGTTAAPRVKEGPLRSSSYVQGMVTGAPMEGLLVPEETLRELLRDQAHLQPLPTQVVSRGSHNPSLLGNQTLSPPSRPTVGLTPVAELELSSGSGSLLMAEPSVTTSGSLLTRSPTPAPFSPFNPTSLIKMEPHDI
# Summary of the method: as §1
# ELK4 = target: T3, ELK4 (Homo sapiens, UniProt P28324-2 1-405); details: protein: recombinant; tags: N-terminal GST; dsDNA, one strand shown
# T3 sequence: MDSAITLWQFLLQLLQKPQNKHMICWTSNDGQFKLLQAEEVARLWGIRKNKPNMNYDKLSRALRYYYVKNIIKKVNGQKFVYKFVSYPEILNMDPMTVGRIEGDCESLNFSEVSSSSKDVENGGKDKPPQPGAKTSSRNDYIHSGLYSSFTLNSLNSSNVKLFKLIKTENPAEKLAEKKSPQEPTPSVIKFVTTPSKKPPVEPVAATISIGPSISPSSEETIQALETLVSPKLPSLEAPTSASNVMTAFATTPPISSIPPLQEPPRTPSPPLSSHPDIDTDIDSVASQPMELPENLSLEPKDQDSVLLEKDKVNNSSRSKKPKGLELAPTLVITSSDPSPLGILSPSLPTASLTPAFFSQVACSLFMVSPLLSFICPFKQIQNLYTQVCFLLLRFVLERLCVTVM
# Summary of the method: as §1
# ETV2 = target: T4, ETV2 (Homo sapiens, UniProt O00321 1-342); details: protein: recombinant; tags: N-terminal GST; dsDNA, one strand shown
# T4 sequence: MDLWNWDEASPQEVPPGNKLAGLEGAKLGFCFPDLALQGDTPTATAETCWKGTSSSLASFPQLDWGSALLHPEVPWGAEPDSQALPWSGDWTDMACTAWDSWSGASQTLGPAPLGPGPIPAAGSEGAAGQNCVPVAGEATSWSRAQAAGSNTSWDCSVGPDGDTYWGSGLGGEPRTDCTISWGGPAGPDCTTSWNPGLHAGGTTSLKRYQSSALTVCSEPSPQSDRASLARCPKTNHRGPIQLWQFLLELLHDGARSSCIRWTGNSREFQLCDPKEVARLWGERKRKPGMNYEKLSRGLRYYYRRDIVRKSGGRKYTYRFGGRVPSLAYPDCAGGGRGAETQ
# Summary of the method: as §1
# ELF3 = target: T5, ELF3 (Homo sapiens, UniProt P78545 1-371); details: protein: recombinant; tags: N-terminal GST; dsDNA, one strand shown
# T5 sequence: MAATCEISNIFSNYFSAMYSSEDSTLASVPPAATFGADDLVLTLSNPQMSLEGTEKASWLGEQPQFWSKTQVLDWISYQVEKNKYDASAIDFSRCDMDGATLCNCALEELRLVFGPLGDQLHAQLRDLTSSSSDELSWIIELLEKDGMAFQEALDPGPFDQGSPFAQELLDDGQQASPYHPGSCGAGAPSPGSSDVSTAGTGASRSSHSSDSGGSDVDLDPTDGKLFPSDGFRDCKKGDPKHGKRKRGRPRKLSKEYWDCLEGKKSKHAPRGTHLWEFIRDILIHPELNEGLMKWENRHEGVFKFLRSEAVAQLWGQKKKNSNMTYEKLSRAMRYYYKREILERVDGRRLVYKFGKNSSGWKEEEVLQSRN
# Summary of the method: as §1
# CRX = CRX (Homo sapiens, UniProt O43186 1-299); details: protein: recombinant; tags: N-terminal GST; dsDNA, one strand shown
# CRX, sequence (O43186 whole entry): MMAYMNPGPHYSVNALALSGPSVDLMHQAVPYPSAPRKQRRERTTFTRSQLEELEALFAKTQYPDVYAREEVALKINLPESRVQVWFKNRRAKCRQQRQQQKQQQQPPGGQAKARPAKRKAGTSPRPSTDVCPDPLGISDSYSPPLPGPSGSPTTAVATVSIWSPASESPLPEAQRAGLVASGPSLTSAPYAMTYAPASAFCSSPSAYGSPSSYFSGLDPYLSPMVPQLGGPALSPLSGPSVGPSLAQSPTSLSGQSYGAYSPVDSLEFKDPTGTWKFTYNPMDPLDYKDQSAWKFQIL
# Summary of the method: as §1
# ETV1 = ETV1 (Homo sapiens, UniProt P50549 1-477); details: protein: recombinant; tags: N-terminal GST; dsDNA, one strand shown
# ETV1, sequence (P50549 whole entry): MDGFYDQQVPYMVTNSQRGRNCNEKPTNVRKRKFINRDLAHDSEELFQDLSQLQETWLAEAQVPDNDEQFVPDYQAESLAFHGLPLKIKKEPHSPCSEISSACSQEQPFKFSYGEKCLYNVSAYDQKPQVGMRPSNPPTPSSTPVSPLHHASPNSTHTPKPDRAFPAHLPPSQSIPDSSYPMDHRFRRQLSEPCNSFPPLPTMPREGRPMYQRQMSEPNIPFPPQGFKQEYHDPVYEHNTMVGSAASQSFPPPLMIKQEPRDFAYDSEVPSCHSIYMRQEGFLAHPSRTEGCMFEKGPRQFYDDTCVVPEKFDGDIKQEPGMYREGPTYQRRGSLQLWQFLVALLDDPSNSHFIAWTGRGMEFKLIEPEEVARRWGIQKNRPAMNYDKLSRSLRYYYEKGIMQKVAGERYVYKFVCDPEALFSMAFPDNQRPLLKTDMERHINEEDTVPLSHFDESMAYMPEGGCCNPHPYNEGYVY
# Summary of the method: as §1
# ERF = target: T6, ERF (Homo sapiens, UniProt P50548 1-548); details: protein: recombinant; tags: N-terminal GST; dsDNA, one strand shown
# T6 sequence: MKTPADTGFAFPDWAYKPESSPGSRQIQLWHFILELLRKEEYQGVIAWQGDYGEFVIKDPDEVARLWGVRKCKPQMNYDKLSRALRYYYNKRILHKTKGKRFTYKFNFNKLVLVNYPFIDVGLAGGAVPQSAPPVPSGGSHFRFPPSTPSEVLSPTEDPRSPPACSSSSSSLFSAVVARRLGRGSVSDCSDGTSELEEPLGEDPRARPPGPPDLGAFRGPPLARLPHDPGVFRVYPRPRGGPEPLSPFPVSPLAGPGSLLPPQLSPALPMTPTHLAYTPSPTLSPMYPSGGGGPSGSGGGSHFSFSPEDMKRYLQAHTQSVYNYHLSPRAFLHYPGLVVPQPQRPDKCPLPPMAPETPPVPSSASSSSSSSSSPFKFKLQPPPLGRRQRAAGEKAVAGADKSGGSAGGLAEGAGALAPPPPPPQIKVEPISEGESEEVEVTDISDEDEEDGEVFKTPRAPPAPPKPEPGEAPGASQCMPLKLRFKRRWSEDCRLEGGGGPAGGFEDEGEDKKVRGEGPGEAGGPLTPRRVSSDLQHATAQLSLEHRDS
# Summary of the method: as §1
# ETV3L = target: T7, ETV3L (Homo sapiens, UniProt Q6ZN32 1-361); details: protein: recombinant; tags: N-terminal GST; dsDNA, one strand shown
# T7 sequence: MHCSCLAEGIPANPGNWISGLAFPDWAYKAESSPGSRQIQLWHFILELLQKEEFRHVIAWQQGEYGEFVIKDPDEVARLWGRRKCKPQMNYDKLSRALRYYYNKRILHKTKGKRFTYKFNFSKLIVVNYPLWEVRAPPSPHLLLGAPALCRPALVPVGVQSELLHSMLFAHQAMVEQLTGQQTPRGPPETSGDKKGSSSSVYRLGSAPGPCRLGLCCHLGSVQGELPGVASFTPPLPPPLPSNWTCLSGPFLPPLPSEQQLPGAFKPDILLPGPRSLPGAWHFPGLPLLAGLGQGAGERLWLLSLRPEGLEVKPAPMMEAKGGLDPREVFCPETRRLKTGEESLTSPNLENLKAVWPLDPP
# Summary of the method: as §1
# ETS2 = target: T8, ETS2 (Homo sapiens, UniProt P15036 1-469); details: protein: recombinant; tags: N-terminal GST; dsDNA, one strand shown
# T8 sequence: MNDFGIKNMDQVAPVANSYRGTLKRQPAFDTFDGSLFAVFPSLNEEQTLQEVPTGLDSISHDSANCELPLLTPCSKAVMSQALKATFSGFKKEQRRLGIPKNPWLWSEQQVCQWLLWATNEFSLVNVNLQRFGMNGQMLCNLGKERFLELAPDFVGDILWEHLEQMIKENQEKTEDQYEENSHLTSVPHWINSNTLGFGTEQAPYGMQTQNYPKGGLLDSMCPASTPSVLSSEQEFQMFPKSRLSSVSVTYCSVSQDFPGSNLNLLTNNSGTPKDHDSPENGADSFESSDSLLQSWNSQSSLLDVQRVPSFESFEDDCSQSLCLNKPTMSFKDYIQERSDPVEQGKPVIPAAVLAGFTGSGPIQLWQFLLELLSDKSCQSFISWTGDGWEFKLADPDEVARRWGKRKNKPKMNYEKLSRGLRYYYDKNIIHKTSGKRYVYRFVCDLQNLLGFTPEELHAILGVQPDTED
# Summary of the method: as §1
# SPDEF = target: T9, SPDEF (Homo sapiens, UniProt O95238 1-335); details: protein: recombinant; tags: N-terminal GST; dsDNA, one strand shown
# T9 sequence: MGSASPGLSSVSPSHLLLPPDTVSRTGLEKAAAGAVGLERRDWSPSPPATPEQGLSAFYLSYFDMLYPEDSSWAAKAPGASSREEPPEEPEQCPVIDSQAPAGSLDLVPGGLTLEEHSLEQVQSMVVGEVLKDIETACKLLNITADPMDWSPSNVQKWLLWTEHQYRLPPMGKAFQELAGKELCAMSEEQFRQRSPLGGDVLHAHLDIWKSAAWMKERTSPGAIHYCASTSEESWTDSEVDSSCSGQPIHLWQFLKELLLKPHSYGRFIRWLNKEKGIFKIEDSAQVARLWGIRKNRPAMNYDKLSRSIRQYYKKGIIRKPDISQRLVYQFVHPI
# Summary of the method: as §1
# ETV7 = target: T10, ETV7 (Homo sapiens, UniProt Q9Y603 1-341); details: protein: recombinant; tags: N-terminal GST; dsDNA, one strand shown
# T10 sequence: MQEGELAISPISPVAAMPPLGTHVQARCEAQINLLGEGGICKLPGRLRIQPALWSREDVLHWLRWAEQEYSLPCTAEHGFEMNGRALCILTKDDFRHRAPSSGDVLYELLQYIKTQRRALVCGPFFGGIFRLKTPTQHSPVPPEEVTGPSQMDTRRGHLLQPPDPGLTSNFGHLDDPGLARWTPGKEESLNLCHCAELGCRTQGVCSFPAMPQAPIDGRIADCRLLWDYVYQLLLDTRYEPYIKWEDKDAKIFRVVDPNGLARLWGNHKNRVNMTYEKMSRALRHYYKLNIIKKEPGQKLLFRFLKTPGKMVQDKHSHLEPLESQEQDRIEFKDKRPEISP
# Summary of the method: as §1
# ELF5 = target: T11, ELF5 (Homo sapiens, UniProt Q9UKW6-2 1-255); details: protein: recombinant; tags: N-terminal GST; dsDNA, one strand shown
# T11 sequence: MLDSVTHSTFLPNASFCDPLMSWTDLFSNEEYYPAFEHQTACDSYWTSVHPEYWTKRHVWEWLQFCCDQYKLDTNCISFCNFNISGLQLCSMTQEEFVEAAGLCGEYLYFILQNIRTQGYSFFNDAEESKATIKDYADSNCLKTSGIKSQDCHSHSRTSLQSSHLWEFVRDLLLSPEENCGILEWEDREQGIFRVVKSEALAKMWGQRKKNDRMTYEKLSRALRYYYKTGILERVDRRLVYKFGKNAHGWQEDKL
# Summary of the method: as §1
# ETV3 = target: T12, ETV3 (Homo sapiens, UniProt P41162-2 1-143); details: protein: recombinant; tags: N-terminal GST; dsDNA, one strand shown
# T12 sequence: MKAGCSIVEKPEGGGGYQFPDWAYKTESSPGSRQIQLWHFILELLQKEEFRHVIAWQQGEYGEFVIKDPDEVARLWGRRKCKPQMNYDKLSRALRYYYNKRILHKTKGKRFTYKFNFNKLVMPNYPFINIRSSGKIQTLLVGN
# Summary of the method: as §1
# ETV6 = ETV6 (Homo sapiens, UniProt P41212 1-452); details: protein: recombinant; tags: N-terminal GST; dsDNA, one strand shown
# ETV6, sequence (P41212 whole entry): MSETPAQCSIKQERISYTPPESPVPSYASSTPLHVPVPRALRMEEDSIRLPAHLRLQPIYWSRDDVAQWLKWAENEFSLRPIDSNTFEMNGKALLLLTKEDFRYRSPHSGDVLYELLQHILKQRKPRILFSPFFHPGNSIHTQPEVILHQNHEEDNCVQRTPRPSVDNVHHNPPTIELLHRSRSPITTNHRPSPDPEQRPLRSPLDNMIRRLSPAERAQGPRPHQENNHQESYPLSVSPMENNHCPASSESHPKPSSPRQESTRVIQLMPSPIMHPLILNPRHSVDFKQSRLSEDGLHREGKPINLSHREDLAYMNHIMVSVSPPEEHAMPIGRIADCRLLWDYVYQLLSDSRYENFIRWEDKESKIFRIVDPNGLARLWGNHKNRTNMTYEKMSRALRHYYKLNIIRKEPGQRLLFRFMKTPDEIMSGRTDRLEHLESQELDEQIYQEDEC
# Summary of the method: as §1
sequence,measurement,setting,value
TCTATC,binding signal,FEV,"1.16 fold enrichment (6-mer frequency, TF over GST control)"
same,binding signal,ETV5,"1.19 fold enrichment (6-mer frequency, TF over GST control)"
same,binding signal,HSF1,"1.43 fold enrichment (6-mer frequency, TF over GST control)"
same,binding signal,SPIC,"1.23 fold enrichment (6-mer frequency, TF over GST control)"
same,binding signal,ELF4,"1.25 fold enrichment (6-mer frequency, TF over GST control)"
same,binding signal,ELK4,"1.24 fold enrichment (6-mer frequency, TF over GST control)"
same,binding signal,ETV2,"1.27 fold enrichment (6-mer frequency, TF over GST control)"
same,binding signal,ELF3,"1.29 fold enrichment (6-mer frequency, TF over GST control)"
same,binding signal,CRX,"1.32 fold enrichment (6-mer frequency, TF over GST control)"
same,binding signal,ETV1,"1.16 fold enrichment (6-mer frequency, TF over GST control)"
same,binding signal,ERF,"1.37 fold enrichment (6-mer frequency, TF over GST control)"
same,binding signal,ETV3L,"1.27 fold enrichment (6-mer frequency, TF over GST control)"
same,binding signal,ETS2,"1.16 fold enrichment (6-mer frequency, TF over GST control)"
same,binding signal,SPDEF,"1.27 fold enrichment (6-mer frequency, TF over GST control)"
same,binding signal,ETV7,"1.27 fold enrichment (6-mer frequency, TF over GST control)"
same,binding signal,ELF5,"1.24 fold enrichment (6-mer frequency, TF over GST control)"
same,binding signal,ETV3,"1.2 fold enrichment (6-mer frequency, TF over GST control)"
same,binding signal,ETV6,"1.32 fold enrichment (6-mer frequency, TF over GST control)"
